# KCNQ2 enhance = potentiators of rat KCNQ2 potassium channel. O88943. CHO-K1 KCNQ2, FluxOR thallium flux fluorescence; hits give high values. B-score at 10 µM. 310,000 tested, 0.54% active;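 active means fluorescence ratio B-score at least 3 SD of library B-scores, with initial fluorescence B-score within 3 of them, cut at about 5.3 in these data; same plate scores as AID 2156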;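 further: B-score of peak minus minimum over baseline fluorescence ratio after K+ and Tl+ stimulus; positive B-score means potentiation of KCNQ2 with more thallium influx and brighter signal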
# KCNQ2 inh = inhibitors of rat KCNQ2 potassium channel; 310,000 tested, 1.1% active; AID 2156; B-score at 10 µM; O88943; CHO-K1 KCNQ2, FluxOR thallium flux, 20 min; hits give low values;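 active means fluorescence ratio B-score at most minus 3 library SDs, with starting brightness B-score within 2 library SDs, cut at about -5.5 in these data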
# Kir21 confirm = confirmation of mouse Kir2.1 potassium channel inhibitors; shares compounds with KCNQ2 enhance; 2,300 tested, 41% active; Tl flux remaining, % of negative control (hits give low values), % at 10 µM; Kir2.1-expressing cells, FluxOR thallium flux fluorescence; hits give low values;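 active means Primary-screen hit whose thallium flux fell at least 3 control SD below untreated wells in both duplicates, with normal baseline fluorescence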;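 further: 0% = blank wells without stimulus and 100% = stimulated no-compound controls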
# Target sequence (P35561 whole entry, looked up): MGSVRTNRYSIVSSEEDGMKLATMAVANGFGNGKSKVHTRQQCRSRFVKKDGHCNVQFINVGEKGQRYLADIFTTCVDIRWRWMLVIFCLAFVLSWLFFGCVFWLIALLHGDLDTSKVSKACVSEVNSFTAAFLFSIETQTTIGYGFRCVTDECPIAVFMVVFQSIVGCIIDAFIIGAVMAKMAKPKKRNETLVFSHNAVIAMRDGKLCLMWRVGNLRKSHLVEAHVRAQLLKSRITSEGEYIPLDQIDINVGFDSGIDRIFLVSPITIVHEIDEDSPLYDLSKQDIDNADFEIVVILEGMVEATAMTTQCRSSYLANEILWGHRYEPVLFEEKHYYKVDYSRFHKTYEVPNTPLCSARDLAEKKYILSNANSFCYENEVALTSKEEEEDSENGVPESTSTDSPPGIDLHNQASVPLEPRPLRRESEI
# HEK293 ctr = parental HEK293 activity in Kir2.1 inhibitor counter-screen; shares compounds with KCNQ2 enhance; parental HEK293 cells, FluxOR thallium flux fluorescence; 0% = unstimulated blank wells; FluxOR signal as % of negative control (100 = no effect), % at 10 µM; 2,300 tested, 19% active; AID 2105;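 active means dye signal at least 3 control SD above or below untreated wells in both duplicates, raw fluorescence within 3, either direction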;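 further: percent is based on the flux ratio of peak minus minimum fluorescence over baseline F0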
# CHO-K1 ctr = alters thallium flux in parental CHO-K1 cells, KCNQ2 counter-screen | shares compounds with KCNQ2 enhance | FluxOR thallium flux fluorescence; zero = vehicle mean+3SD, 100% = vehicle-minus-blank window | activity increase over 3SD of controls, % at 10 µM | 1,200 tested, 43% active | AID 2282;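 active means signal rise of at least 3 SD above the untreated control mean, in both duplicate wells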;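 further: counter screen of KCNQ2 potentiator hits so any rise reflects channel-independent effects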
# KCNQ1 sel pot = tests whether KCNQ2 potentiators also act on human KCNQ1. AID 2283. shares compounds with KCNQ2 enhance. 1,200 tested, 28% active. CHO KCNQ1 stable, FluxOR thallium flux fluorescence; beyond 3SD, as % of vehicle-control signal. activation over 3SD threshold, % at 10 µM;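 active means fluorescence ratio rise of at least 3 SD of vehicle wells above their mean, in both replicate wells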;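 further: 0% = vehicle mean plus 3 SD and 100% = vehicle minus unstimulated blank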
# KCNQ2 pot confirm = rat KCNQ2 channel potentiator confirmation | 1,200 tested, 68% active | shares compounds with KCNQ2 enhance | AID 2287 | CHO-KCNQ2 cells, FluxOR thallium flux fluorescence | potentiation, less the hit threshold, % at 10 µM;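 active means fluorescence ratio rising 3 SD or more over the vehicle control mean in both replicates, plus primary screen hit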;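 further: peak minus minimum thallium fluorescence divided by baseline after K/Tl stimulus; 0% = vehicle mean plus 3 SD and 100% = vehicle minus unstimulated blank difference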
# Kir2-1 sel = tests whether KCNQ2 potentiators also affect mouse Kir2.1 | shares compounds with KCNQ2 enhance | HEK293 Kir2.1, FluxOR thallium flux fluorescence | activity over 3SD threshold, % at 10 µM | 1,200 tested, 2% active | AID 2345;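 active means fluorescence ratio rise of at least 3 SD above the vehicle-control mean, seen in both replicates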;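 further: 0% = vehicle mean plus 3 SD and 100% = vehicle minus no-stimulus blank window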
# KCNQ2 W236L MoA = rat KCNQ2 W236L mutant potentiation by KCNQ2 potentiators. shares compounds with KCNQ2 enhance. CHO KCNQ2-W236L, automated patch clamp current. current increase over 3SD of negative controls (%), hits give high values, % at 25 µM. 940 tested, 10% active. AID 2558;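 active means current increase at least 3 SD of the untreated controls above them in both duplicate recordings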
# An asterisk follows results filed as active; i = inactive; / = no result shown. A selection: hits, their analogues and other compounds. The true share with any hit is near 1.6%.
SMILES,KCNQ2 enhance,KCNQ2 inh,Kir21 confirm,HEK293 ctr,others
Cc1ccccc1Nc1nc(N)nc(CSc2ccc(F)cc2)n1,/,i,/,/,
COCc1cc(C)nc(SCC(=O)Nc2ccccc2C)c1C#N,0.69,i,/,/,
O=S(=O)(c1ccccc1)N(Cc1ccccc1)c1ccccn1,/,i,i,i,
O=C(OCC(=O)N(CCc1ccccc1)Cc1ccccc1)c1cc(S(=O)(=O)N2CCOCC2)ccc1F,/,i,/,/,
CCOc1cc(/C=N/NC(=O)C(=O)NC)cc(Br)c1O,0.1,i,/,/,
CCS(=O)(=O)NCCc1cc2ccc(C)cc2[nH]c1=O,/,i,/,/,
Brc1cc(Cc2nnc(-c3ccccc3)o2)c(Br)s1,/,i,/,/,
C=CCN1C(=O)c2ccccc2NC1c1ccc(Br)s1 (configuration not stated),1.2,i,/,/,
Cc1ccc2nc(NCc3ccccc3)[nH]c2c1,/,i,22%*,i,
CCc1cc(-c2n[nH]c(C)c2-c2nc(C)cs2)c(O)cc1OC,2.6,i,37%*,i,
COc1ccc2nc(NC(=O)Nc3cccc4ccccc34)sc2c1,/,i,/,/,
Cc1sc2nc3ccc(NCc4ccco4)nn3c(=O)c2c1C,6.7*,i,i,i,CHO-K1 ctr=46*;KCNQ1 sel pot=-27;KCNQ2 pot confirm=-3;Kir2-1 sel=-12
COc1ccc(C(=O)NNC(=O)C(=O)Nc2cccc3ccccc23)cc1,10*,i,i,156%*,CHO-K1 ctr=2.3*;KCNQ1 sel pot=-20;KCNQ2 pot confirm=-2;Kir2-1 sel=-23;KCNQ2 W236L MoA=i
CN(CC(=O)Nc1ccccc1Cl)C(=O)CSc1nncn1C,0.5,i,/,/,
COc1cccc(C(C)NC(=S)NCc2ccc(Cl)cc2)c1 (configuration not stated),0.34,i,52%*,i,
Cc1ccc(C(C2C(=O)CC(C)(C)CC2=O)C2C(=O)CC(C)(C)CC2=O)s1,5.6*,i,i,i,CHO-K1 ctr=-1;KCNQ1 sel pot=-20;KCNQ2 pot confirm=-31;Kir2-1 sel=-58
C[C@H](NC(=O)[C@@H]1CSC2c3ccccc3C(=O)N21)C(=O)NCc1c(F)cccc1Cl (some centres not stated),/,i,/,/,
C=CCn1c(SCC(N)=O)nc2scc(-c3ccc(C)o3)c2c1=O,5.3*,i,i,195%*,CHO-K1 ctr=22*;KCNQ1 sel pot=-17;KCNQ2 pot confirm=25*;Kir2-1 sel=-26;KCNQ2 W236L MoA=i
CCC(C)c1ccc(NC(=O)c2ccco2)cc1 (configuration not stated),12*,i,i,i,CHO-K1 ctr=26*;KCNQ1 sel pot=-10;KCNQ2 pot confirm=38*;Kir2-1 sel=-12;KCNQ2 W236L MoA=i
S=C(NCc1ccccc1)NC1CCCCC1,1.3,i,/,/,
Clc1ccc(SCc2nc3ccccc3[nH]2)cc1,/,i,/,/,
C/C(CC(=O)Nc1cccc(Br)c1)=N\NC(=O)c1ccc(O)cc1O,/,i,/,/,
Cc1ccc(S(=O)(=O)NCCSCc2ccccc2)cc1,/,i,64%*,i,
CC(Oc1ccccc1F)C(=O)NNC(=O)CCNC(=O)c1ccccc1Cl (configuration not stated),0.12,i,/,/,
CC(NC(=S)NC1CCCCC1)c1ccc(C(C)(C)C)cc1 (configuration not stated),9.9*,i,i,i,CHO-K1 ctr=-6;KCNQ1 sel pot=-18;KCNQ2 pot confirm=16*;Kir2-1 sel=-34;KCNQ2 W236L MoA=i
SMILES,KCNQ2 enhance,KCNQ2 inh,Kir21 confirm,HEK293 ctr,others
O=[N+]([O-])c1ccc(NCCNS(=O)(=O)c2ccccc2)c(C(F)(F)F)c1,/,i,i,i,
CC(C)[C@@H]1CC[C@@H](C)C[C@H]1OC(=O)C[n+]1cc(-c2ccc(Cl)cc2)n2c1CCCCC2,/,i,25%*,i,
c1ccc(COn2nnc3ccccc32)c(COn2nnc3ccccc32)c1,/,i,72%*,i,
CC(Sc1nc2sc3c(c2c(=O)n1-c1ccccc1)CCCC3)C(=O)O (configuration not stated),1.2,i,/,/,
COc1ccc(OC)c(NC(=O)C2CCCC2)c1,2.4,i,/,/,
CCN(CC)S(=O)(=O)c1cccc(C(=O)N[C@H](C(=O)NNC(=O)c2ccccc2)C(C)C)c1,8*,i,i,i,CHO-K1 ctr=-25;KCNQ1 sel pot=0.2*;KCNQ2 pot confirm=-23;Kir2-1 sel=-23
CC(C)(C)c1ccc(OCC(=O)N(c2ccccn2)C2CCCCC2)cc1,/,i,/,/,
O=C(Nc1cccnc1)c1ccc(Oc2ccccc2)cc1,18*,i,i,i,CHO-K1 ctr=-12;KCNQ1 sel pot=-18;KCNQ2 pot confirm=85*;Kir2-1 sel=-49;KCNQ2 W236L MoA=i
COc1ccc(-c2cc(-c3ccc(C)cc3)n[nH]2)c(O)c1,7*,i,i,i,CHO-K1 ctr=16*;KCNQ1 sel pot=-14;KCNQ2 pot confirm=-32;Kir2-1 sel=-39
CC(C)(C)c1ccc(OCC(=O)Nc2ccncc2)c(Br)c1,5.6*,i,i,i,CHO-K1 ctr=-20;KCNQ1 sel pot=-11;KCNQ2 pot confirm=-2;Kir2-1 sel=-28;KCNQ2 W236L MoA=i
CCCn1c(SCC(=O)N2CCN(C(C)=O)CC2)nc2sc3c(c2c1=O)CCC3,6.1*,i,i,290%*,CHO-K1 ctr=15*;KCNQ1 sel pot=-16;KCNQ2 pot confirm=24*;Kir2-1 sel=-40;KCNQ2 W236L MoA=i
COc1ccc(OC)c(NC(=O)c2ccc(Cl)cc2)c1,6.5*,i,i,i,CHO-K1 ctr=-10;KCNQ1 sel pot=-12;KCNQ2 pot confirm=9.8*;Kir2-1 sel=-27;KCNQ2 W236L MoA=i
COc1cccc(N2CCN(c3ccc4nnc(CCC(=O)Nc5ccccn5)n4n3)CC2)c1,/,i,/,/,
Cc1[nH]nc2c1/C(=N\O)CCC2,0.26,i,/,/,
Cn1ncc([N+](=O)[O-])c1C(=O)N/N=C/c1ccc(F)cc1,/,i,/,/,
Cc1cccc(S(=O)(=O)N2CCCc3ccccc32)c1,/,i,i,i,
COc1ccc(NS(=O)(=O)c2ccc(O)c(NC(=O)c3cc4c(C)nn(-c5ccc(F)cc5)c4s3)c2)cc1,1.4,i,/,/,
CCOc1cc(/C=C/C(=O)N(CC)CC(=O)NCc2cccs2)cc(Cl)c1OC,/,i,/,/,
COc1ccc(CCC(=O)NCc2cccc(C(F)(F)F)c2)cc1,6.7*,i,i,i,CHO-K1 ctr=24*;KCNQ1 sel pot=-17;KCNQ2 pot confirm=-2;Kir2-1 sel=-33;KCNQ2 W236L MoA=i
CCOC(=O)CN1C(=O)N[C@@H](c2cccc(F)c2)C(C(=O)OC)=C1C,/,i,i,i,
O=C(COc1cccnc1[N+](=O)[O-])Nc1cccc(S(=O)(=O)N2CCCCC2)c1,0.56,i,/,/,
C[C@@H](CC#N)CN1CC[C@H](C(C)(C)C)CCC1=O,/,i,/,/,
O=C(O)/C=C(\Oc1ccccc1)C1(O)CCCCC1,/,i,/,/,
O=C(NCc1ccccc1)N1CCC(n2cnc3cc(F)ccc32)CC1,0.61,i,/,/,
CCCCN(C)CCNC(=O)CCn1nc(-c2ccc(C)cc2)ccc1=O,/,i,/,/,
COC(=O)CCC(=O)N1CCCC(CO)(Cc2ccccc2C)C1 (configuration not stated),0.29,i,/,/,
